Assay results from PubChem BioAssay AID2283097 (EPA ToxCast).
Results filed as inconclusive are left out. Activity calls are given as the source filed them. Rule for the calls: active = hit-call score of the fitted dose curve at least 0.9, where 1 is the maximum; inconclusive = response in the unintended direction; inactive = score below 0.9.

Molecular target: human CYP1B1, CYP1B1 (gene 1545) (UniProt Q16678)
Test: NVS_ADME_hCYP1B1: NovaScreen (NVS) CYP450-related Enzyme Activity (ADME) Assay for human CYP1B1
Procedure: NVS_ADME_hCYP1B1 is a biochemical, single-readout assay that uses extracted gene-proteins in a cell-free assay. Measurements were taken 1 hour after chemical dosing in a 96-well plate.NVS_ADME_hCYP1B1 is one of one assay component(s) measured or calculated from the NVS_ADME_hCYP1B1 assay. It is designed to make measurements of enzyme activity, a form of enzyme reporter, as detected with fluorescence intensity signals by Fluorescence technology.Data from the assay component NVS_ADME_hCYP1B1 was analyzed into 1 assay endpoint. This assay endpoint, NVS_ADME_hCYP1B1, was analyzed in the positive analysis fitting direction relative to Acetonitrile as the negative control and baseline of activity. Using a type of enzyme reporter, loss-of-signal activity can be used to understand changes in the enzymatic activity as they relate to the gene CYP1B1. Furthermore, this assay endpoint can be referred to as a primary readout, because this assay has produced multiple assay endpoints where this one serves a enzymatic activity function. To generalize the intended target to other relatable targets, this assay endpoint is annotated to the cyp intended target family, where the subfamily is xenobiotic metabolism. […]

Chain of human CYP1B1, CYP1B1 (gene 1545) (Q16678 whole entry, looked up): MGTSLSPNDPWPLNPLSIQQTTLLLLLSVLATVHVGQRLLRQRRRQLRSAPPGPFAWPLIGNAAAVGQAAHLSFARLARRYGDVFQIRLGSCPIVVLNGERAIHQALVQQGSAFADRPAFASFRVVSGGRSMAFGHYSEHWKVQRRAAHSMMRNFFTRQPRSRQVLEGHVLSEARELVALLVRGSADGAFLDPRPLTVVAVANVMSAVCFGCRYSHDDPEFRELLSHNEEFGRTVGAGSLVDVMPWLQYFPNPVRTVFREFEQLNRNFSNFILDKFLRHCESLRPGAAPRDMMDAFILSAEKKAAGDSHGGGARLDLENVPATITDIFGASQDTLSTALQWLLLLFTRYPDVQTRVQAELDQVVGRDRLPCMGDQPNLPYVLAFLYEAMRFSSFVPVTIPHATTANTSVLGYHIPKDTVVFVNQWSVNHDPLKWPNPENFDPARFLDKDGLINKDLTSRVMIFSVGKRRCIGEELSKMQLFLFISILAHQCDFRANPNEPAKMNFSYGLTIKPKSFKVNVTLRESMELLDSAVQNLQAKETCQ

| SMILES | AC50 |
| --- | --- |
| c1ccc2[nH]c(-c3cscn3)nc2c1 | 6.26 µM (active) |
| C#CCOC(=O)[C@@H](C)Oc1ccc(Oc2ncc(Cl)cc2F)cc1 | 2.14 µM (active) |
